From paper PMC12864922, “TDP-43 directly inhibits mRNA accumulation in neurites through modulation of mRNA stability” come the findings set out here.

Numbering of substitutions follows the chain as printed. Whole data set: some 9,900 sequences, median “r (bound/input frequency ratio)” near 0.7, cut for the highest 2% near 6.5. The sample as a whole holds a higher share of the highest values than the screen did.

B1: ENSMUSG00000031028.294|Tub|205:209 (ssRNA)
RNA: GGGAGUUCUACAGUCCGACGAUCGCUUCGAUAUCCGCAUGCUAUAGAUUUCCCAGGUUGGACACUCGACGAAAGGCACACCUGCUGCAGCAGGUUCUGACACACCUGAGCCAUACAUUGCCAUCAGAGAACCCUCAGCGAGGUAGCCUUUGUUUACAGUCUAGUUUCUAGAGGGCAGUAGGACUUCCAUGCUGGGGCUGGCCUAUCUCCUGAUGAAAGAUUACAGUGCCAUCUCCUUCCCAUAGUUCACACACUGCCCUCCCUCCCUGACUUUAUAGGGAGAAAUCUCCUGACAUUAGAGGUGCUCUUGCGGUCGCACUAGUGUGGAAUUCUCGGGUGUCAAGG
B2: ENSMUSG00000032194.156|Kank2|226:232 (ssRNA)
RNA: GGGAGUUCUACAGUCCGACGAUCGCUUCGAUAUCCGCAUGCUAAAAAAAGAAAAAAGGCCAUUCCGGAGUGACUCCCAGCAUCACAGCCCAGAACCUCCUCCUCAAAGGAGAGUAAACAGAGACUGUGAUACUGACCAAGUACAGGCGCUCGCUAUGAAGCCCAUAUGUUCCUGAUUAAGAGCUGGCUGGCCUCAGAGCACUCCCAGAACUAGCUUAAAGUGACAGGCUUUGCUGAAAUCCAAAGGGACAAAAGAGUAGUUUUAUGUUACACACAUUGUUUUUAAUGCCCUGGAGCUCCUGCUCUCUUGCGGUCGCACUAGUGUGGAAUUCUCGGGUGUCAAGG
B3: ENSMUSG00000061578.741|Ksr2 (ssRNA)
RNA: GGGAGUUCUACAGUCCGACGAUCGCUUCGAUAUCCGCAUGCUAUUUAAAUACCUGCUGCAGGCCUCCCAUCUCUGGCUCUUUGUUUCCACUCUGGCCCAAGUUUGAGUCUCCAUAUGGGCCCUUCCUGUCCUCAUGCCCUGCCUGUCUUCAUUCCACCCAUCCACCCUCCUAAGGAUUGGUCUUGUUCCGAGAGUGAUCCUGGUAACGCCAAGCCUCCCUCUGCCCCUGUGUUGGCUUCUGUGACGGACUACCACACACCAAGAGGUUUUUCACAGUGAAGAUGUAUGCUCUCACCAUCCUACCUCUUGCGGUCGCACUAGUGUGGAAUUCUCGGGUGUCAAGG
B4: ENSMUSG00000061578.701|Ksr2|49:53 (ssRNA)
RNA: GGGAGUUCUACAGUCCGACGAUCGCUUCGAUAUCCGCAUGCUAUACUCCCAGAUCUGGGGUGAUCUCUUGAGGUGCCUUCCUGUAGUCUCUACACACAUCUUCUUCUAAGACCACUAAUAACACCGCCUUUCUCCUUGAUCCGGGCCUCAGACCUCUUCAGAGAUUCUUUCUCUGAAUGUACGUGGGGGACUCCAACAGAUGUUGGGAGAAGACUCAAUAUGAGCAUACGGGGUCAUUGUUCAAUCCUGUAUCAAGACCUUGGAGUUGUCUAAGGCUGUGGGUUUUAAAUACCUGCUGCAGGCCUCUUGCGGUCGCACUAGUGUGGAAUUCUCGGGUGUCAAGG
B5: ENSMUSG00000061578.1464|Ksr2|54:58 (ssRNA)
RNA: GGGAGUUCUACAGUCCGACGAUCGCUUCGAUAUCCGCAUGCUAGGUAGAUAGGUAUAUGAAUGAAUGGAUGAAUGGAUGGGUGAAUGGAUGGAUAGCAUACUGAAUAAAUGGAUGGAUGGAUGGAUUGAUUUGUGAAUGAAUGGAUGAAUGGAUGGGUAGGUGGGUGGAUGCAUAGGCAAGUAGAUGAAUGAAUAUGUGGGUAGAAGGGUGAGUGGGUGGAUGAAUGGAUGGAUAGGUUGGUAGGUUAAUGUAUUCGUGGAUGGGUGAAUGGAUGGAUGGAUAGAUAGAUGGGAAGGUGGAUGCUCUUGCGGUCGCACUAGUGUGGAAUUCUCGGGUGUCAAGG
B6: ENSMUSG00000061578.1464|Ksr2 (ssRNA)
RNA: B5 RNA with C97G, A98U, U99A, A100U, C101G
B7: ENSMUSG00000061578.1460|Ksr2|78:82 (ssRNA)
RNA: GGGAGUUCUACAGUCCGACGAUCGCUUCGAUAUCCGCAUGCUAGAUGGAUGAAUGGAUGGGUAGGUGGGUAGAUAGGUAUAUGAAUGAAUGGAUGAAUGGAUGGGUGAAUGGAUGGAUAGCAUACUGAAUAAAUGGAUGGAUGGAUGGAUUGAUUUGUGAAUGAAUGGAUGAAUGGAUGGGUAGGUGGGUGGAUGCAUAGGCAAGUAGAUGAAUGAAUAUGUGGGUAGAAGGGUGAGUGGGUGGAUGAAUGGAUGGAUAGGUUGGUAGGUUAAUGUAUUCGUGGAUGGGUGAAUGGAUGGAUGCUCUUGCGGUCGCACUAGUGUGGAAUUCUCGGGUGUCAAGG
B8: ENSMUSG00000061578.1458|Ksr2|90:94 (ssRNA)
RNA: GGGAGUUCUACAGUCCGACGAUCGCUUCGAUAUCCGCAUGCUAGAAUGAAUGGAUGAUGGAUGAAUGGAUGGGUAGGUGGGUAGAUAGGUAUAUGAAUGAAUGGAUGAAUGGAUGGGUGAAUGGAUGGAUAGCAUACUGAAUAAAUGGAUGGAUGGAUGGAUUGAUUUGUGAAUGAAUGGAUGAAUGGAUGGGUAGGUGGGUGGAUGCAUAGGCAAGUAGAUGAAUGAAUAUGUGGGUAGAAGGGUGAGUGGGUGGAUGAAUGGAUGGAUAGGUUGGUAGGUUAAUGUAUUCGUGGAUGGGUGCUCUUGCGGUCGCACUAGUGUGGAAUUCUCGGGUGUCAAGG
B9: ENSMUSG00000061578.1461|Ksr2|72:76 (ssRNA)
RNA: GGGAGUUCUACAGUCCGACGAUCGCUUCGAUAUCCGCAUGCUAUGAAUGGAUGGGUAGGUGGGUAGAUAGGUAUAUGAAUGAAUGGAUGAAUGGAUGGGUGAAUGGAUGGAUAGCAUACUGAAUAAAUGGAUGGAUGGAUGGAUUGAUUUGUGAAUGAAUGGAUGAAUGGAUGGGUAGGUGGGUGGAUGCAUAGGCAAGUAGAUGAAUGAAUAUGUGGGUAGAAGGGUGAGUGGGUGGAUGAAUGGAUGGAUAGGUUGGUAGGUUAAUGUAUUCGUGGAUGGGUGAAUGGAUGGAUGGAUAGACUCUUGCGGUCGCACUAGUGUGGAAUUCUCGGGUGUCAAGG
B10: ENSMUSG00000061578.1457|Ksr2|1:5;96:100 (ssRNA)
RNA: GGGAGUUCUACAGUCCGACGAUCGCUUCGAUAUCCGCAUGCUACAUACUGAAUGAAUGGAUGAUGGAUGAAUGGAUGGGUAGGUGGGUAGAUAGGUAUAUGAAUGAAUGGAUGAAUGGAUGGGUGAAUGGAUGGAUAGCAUACUGAAUAAAUGGAUGGAUGGAUGGAUUGAUUUGUGAAUGAAUGGAUGAAUGGAUGGGUAGGUGGGUGGAUGCAUAGGCAAGUAGAUGAAUGAAUAUGUGGGUAGAAGGGUGAGUGGGUGGAUGAAUGGAUGGAUAGGUUGGUAGGUUAAUGUAUUCGUGGACUCUUGCGGUCGCACUAGUGUGGAAUUCUCGGGUGUCAAGG

The target in the experiment is TDP-43 (Homo sapiens, UniProt Q13148 1-414). The experiment can be described thus: RNA Bind-n-Seq with designed 260-mer pool; 25 mM Tris-HCl, 150 mM KCl, 3 mM MgCl2, BSA (printed 500 mg/mL), 20 units/mL SUPERase IN; pH not stated; 500 nM RNA pool, 1 h, 4 C; TDP-43 5, 50, 500 nM; high values mean tight binding. Particulars: protein: recombinant; tags: SBP (GST cleaved off with PreScission; pGEX-GST-SBP). An outline of the steps: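 Recombinant SBP-tagged TDP-43 at 5, 50 or 500 nM was captured on streptavidin beads, then incubated 1 h at 4 °C with 500 nM of an in vitro-transcribed 260-nt 3′ UTR oligo pool in 25 mM Tris-HCl, 150 mM KCl, 3 mM MgCl2, BSA and SUPERase IN. Bound RNA was washed, eluted with biotin, reverse transcribed, PCR-amplified and sequenced. Binding is R, each oligo's mapped-read-normalized abundance in the bound sample divided by its abundance in input. Duplicates used two independent protein batches.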
Sequence of TDP-43 (Q13148 whole entry): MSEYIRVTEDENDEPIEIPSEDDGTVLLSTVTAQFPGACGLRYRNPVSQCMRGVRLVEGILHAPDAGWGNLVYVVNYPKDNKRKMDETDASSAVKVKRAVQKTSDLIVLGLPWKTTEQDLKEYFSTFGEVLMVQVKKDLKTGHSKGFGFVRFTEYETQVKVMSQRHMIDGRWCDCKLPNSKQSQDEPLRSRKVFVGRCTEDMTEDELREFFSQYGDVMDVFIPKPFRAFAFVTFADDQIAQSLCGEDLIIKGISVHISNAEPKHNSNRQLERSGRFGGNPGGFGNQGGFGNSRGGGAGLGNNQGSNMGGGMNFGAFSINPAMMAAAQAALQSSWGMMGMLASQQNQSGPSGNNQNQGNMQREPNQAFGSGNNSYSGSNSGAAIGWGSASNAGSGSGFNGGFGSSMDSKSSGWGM
For B1, the binding signal was 0.471 R (bound/input frequency ratio).

On to B2, for which the binding signal was 0.257 R (bound/input frequency ratio).

In the case of B3, the binding signal was 2.01 R (bound/input frequency ratio).

For the molecule B4, the binding signal is 0.26 R (bound/input frequency ratio).

On to B5, for which the binding signal was 7.9 R (bound/input frequency ratio).

Turning to B6, the binding signal is 5.55 R (bound/input frequency ratio).

B7: the binding signal is 5.37 R (bound/input frequency ratio).

As for B8, the binding signal is 6.91 R (bound/input frequency ratio).

B9: the binding signal was 4.58 R (bound/input frequency ratio).

As to B10, the binding signal is 5.06 R (bound/input frequency ratio).
